In all, about 1,700 compounds were measured (“T3 sensor activation Q score (MG/GFP ratio z-score vs DMSO controls)”: median about 0.25, highest 2% from about 1.9 on). This is one part of a sample in which the highest values are shown more often than they occur.
The molecules below were run on ppGalNAc-T3 sensor (assay: T3 sensor activation Q score (MG/GFP ratio z-score vs DMSO controls) (SD units); higher = more sensor activation (inhibition of ppGalNAc-T3 glycosylation)). Conditions: HEK293 sensor cells; 10 µM; 6 h.
Experimental: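 Cells were treated with compound at 10 uM for 6 h, then MG/GFP ratio was read by flow cytometry (10,000 cells per well, duplicate wells). Q = (R - R_neg)/SD_neg relative to DMSO vehicle controls; the signal rises when the glycosyltransferase is inhibited.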

SMILES | T3 sensor activation Q score
OC[C@H]1O[C@@H](n2cnc3c2NC=NC[C@H]3O)C[C@@H]1O | 1.3
C[C@@H]1C[C@H]2OC(=O)[C@@]3(C)CCC[C@@](C)([C@@H]23)[C@@]1(O)CCc1ccoc1 | 0.2
CCOC(=O)c1nnsc1-c1ccc(-c2snnc2C(=O)OCC)cc1 | 0.95
NC(=O)CCC(C(=O)O)N1C(=O)c2ccc(O)cc2C1=O (stereo not given) | -0.1
CC(=O)Nc1ccc2cc3ccc(NC(C)=O)cc3nc2c1 | 0.2
CC1CC=C(O)C12OCC(C)(C)CO2 (stereo not given) | -0.05
CN(C)S(=O)(=O)c1ccccc1N=C=S | -1.15
CC1=Nc2ccccc2/C1=C\c1c(C)[nH]c2ccccc12 | -0.45
Cc1ccc(N=Nc2c(O)c3ccccc3[nH]c2=O)c(S(=O)(=O)N(C)C)c1 | 0.95
CCOC(=O)c1nn(-c2ccccc2)cc1O | 0.05
CC(=O)NS(=O)(=O)c1ccc2sc(C)nc2c1 | 0.15
ClCC(CNCc1ccccc1)c1ccccc1 (stereo not given) | 0.35
COc1ccccc1NC(=O)c1cc2ccccc2cc1O | -0.55
CC(=O)[C@@]1(O)[C@H](C)C[C@H]2[C@@H]3C=C(C)C4=Cc5c(cnn5-c5ccccc5)C[C@]4(C)[C@H]3[C@@H](O)C[C@@]21C | 5
CCCCOc1ccc(N=Nc2ccc(N)nc2N)cn1 | 1.7
CCOC(=O)c1cc(-c2ccccc2)nc2ccc(C)cc12 | 0.8
Nc1ccc(C(=O)Nc2cccc(N)c2)cc1 | -1.35
CC(C)c1ncc(CO)n1Cc1c(Cl)cccc1Cl | 1.85
CCOC(=O)c1cc(OCC)c2c(ccc3ccccc32)n1 | 1.85
COc1c(C=O)c2c(c(OC)c1OC)-c1ccc(OC)c(=O)cc1C(NC(C)=O)CC2 (stereo not given) | 4.1
CCCc1nc2c([nH]1)c(=O)n(C)c(=O)n2C | -0.95
c1ccc(-c2nc[nH]c2-c2ccccc2)cc1 | 0.1
O=C(N(c1ccccc1)c1ccccc1)N(c1ccccc1)c1ccccc1 | 1
CCOC(=O)c1nn(C)c2[nH]c(=O)n(C)c(=O)c12 | 0.15
CC(C)(C)n1nc(C2CC2)cc1NC(=O)Nc1ccccc1 | 0.25
O=C(O)CCC(=O)c1ccc2ccc3cccc4ccc1c2c34 | 1.75
c1ccc2[nH]c(-c3ccncc3)nc2c1 | 0.2

SMILES | T3 sensor activation Q score
Nc1nc(Nc2ccccc2)n[nH]1 | -0.55
O=C(/C=C/c1ccccc1)CC(c1ccccc1)N1CCOCC1 (stereo not given) | 0.15
Nc1ccc(N=Nc2ccc(O)cc2)c(N)n1 | 1.5
C/C(=N\NC(=S)N1CC2CCC(CC2)C1)c1cnccn1 | -1.2
COc1ccc(Br)c2c1C(=O)CC2 | -1.4
CNC(=O)c1ccccc1Sc1ccc2c(/C=C/c3ccccn3)n[nH]c2c1 | 0.7
Oc1c(N=Nc2nn[nH]n2)ccc2ccccc12 | 1.25
CCCCCCCC1(C)NC(=O)NC1=O (stereo not given) | -1.9
O=C(O)C1OCC2(CO1)COC(C(=O)O)OC2 (stereo not given) | 0.6
Clc1ncnc2[nH]ccc12 | -0.05
Cn1c(=O)c2[nH]c(N3CCCCC3)nc2n(C)c1=O | 1.9
OCCCCc1nccc2c1[nH]c1ccccc12 | 1
CCOc1ccc(/C=C2\CCc3ccccc3C2=O)cc1 | 1.85
C=CCOc1ccc(S(C)(=O)=O)cc1 | 1.85
COC(=O)CC1OCC=C2CN3CCC45C6=CC(=O)C(=O)C([N+](=O)[O-])=C6NC4C1C2CC35 (stereo not given) | -0.2
O=C1N=NC2=C1c1c3ccccc3c(O)n1CC2 | 1.7
C#CCOCC1CN(c2ccccc2)C(=O)O1 (stereo not given) | 1.9
COC(=O)CC1(C(=O)OC)Nc2cc(Cl)c(Cl)cc2S(=O)(=O)N1O (stereo not given) | 0.7
COc1ccc([N+](=O)[O-])cc1NS(=O)(=O)c1ccc(C)cc1 | -0.7
O=C1CSC(c2cccs2)N1c1nncs1 (stereo not given) | 0.05
c1ccc(-c2nnc3nc(N4CCCCC4)nc(N4CCCCC4)n23)cc1 | 1.3
NC(N)=NS(=O)(=O)c1ccc(N=C2C(=O)Nc3ccccc32)cc1 | 0.3
NC1=C(O)C(=O)C(c2ccccc2)O1 (stereo not given) | 0.05
N#CC1=CC2CN(Cc3ccccc3)C1C1C(=O)N(c3ccccc3)C(=O)C21 (stereo not given) | 0.45
Cc1cccc(C)c1NC(=O)Nc1ccc(S(N)(=O)=O)cc1 | 1.6
CSc1cccc(NC(=O)Nc2ccccc2C(N)=O)c1 | 0.9
NS(=O)(=O)c1ccc(NC(=S)NC(=O)c2ccco2)cc1 | 1

SMILES | T3 sensor activation Q score
O=c1cc(-c2cccnc2)oc2c1ccc1ccccc12 | 1.25
O=C(NN1CCCCC1)NN1CCCCC1 | 1.35
Nc1ccc(C(=O)Nc2ccc(NC(=O)c3ccco3)c(O)c2)cc1 | 1.85
O=C(Nc1ccc(Nc2ccncc2)cc1)c1ccc(Nc2ccnc3ccc([N+](=O)[O-])cc23)cc1[N+](=O)[O-] | -1.4
O=C(O)CSc1nc2ccccc2s1 | -0.1
COC(=O)C1(F)C(=O)NC(=O)NC1OC (stereo not given) | 0.6
Cc1ccn(C)c(=N)c1 | 2
CCOC(=O)/C=C/c1ccc(C(=O)OCC)[nH]1 | -1.5
CN(C)c1nc(=NCc2ccco2)ss1 | -1.15
CC(=O)[C@H]1CC[C@H]2[C@@H]3CCC4=CC(=O)CC[C@]4(C)[C@@]3(F)[C@@H](O)C[C@]12C | 0.55
O=C(COc1cc(Cl)c(Cl)cc1Cl)Nc1ccc([N+](=O)[O-])cc1Cl | -0.3
C=CCNC(=S)Nc1c(N)n(C)c(=O)n(C)c1=O | 0.75
O=c1cc(-c2ccc(Cl)cc2)[nH]c2ccccc12 | 0
Nc1c(Cl)ncnc1NCCO | 0.55
C1CCc2nc3c(nc2C1)CCCC3 | -0.2
CCOC(=O)/C=C/c1nc(C(=O)OCC)c(C)c(=O)[nH]1 | 1.9
C=CCN=C(NC#N)SC | 0.05
Cn1c(=O)c2c(nc(OCCc3ccccc3)n2C)n(C)c1=O | 1.6
Cc1ccc2c(c1)c1ccc3c(c1n2C)C(=O)C=CC3=O | -1.5
C[C@@H]1O[C@@H](Oc2c(-c3cc(O)c(O)c(O)c3)oc3cc(O)cc(O)c3c2=O)[C@H](O)[C@H](O)[C@H]1O | 0.05
c1ccc2[nH]c(CCCCCc3nc4ccccc4[nH]3)nc2c1 | -0.5
COCC(=O)OC1CCn2c1nc1c2C(=O)C(C)=C(NC(C)=O)C1=O (stereo not given) | -0.35
O=[N+]([O-])c1cccc(-c2nc3ccccc3s/c2=N/O)c1 | 1.3
CC(C)(C)n1nc(C2CC2)cc1NC(=O)Nc1ccc(Cl)cc1 | 0.7
NC(=O)c1cc2c3ccccc3ccn2c1-c1ccccc1 | 2.95
Cc1ccn2c(C(C)O)nnc2c1 (stereo not given) | 0.05
